Calls of active or inactive are those of the source. Rule for the calls: active = hit-call score of the fitted dose curve at least 0.9, where 1 is the maximum; inactive = score below 0.9.
What was measured:
Conditions in all cases: mRNA level, 48 h; actives raise or lower the signal
[1] = read-out: Apolipoprotein A-V (APOA5) gene, APOA5 (gene 116519); assay: LTEA_HepaRG_APOA5: Life Technologies and Expression Analysis (LTEA) Assay for Apolipoprotein A-V (APOA5) gene using HepaRG (AID 2283474)
How it was run: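 Differentiated HepaRG cells in serum-free induction medium, exposed 48 h in duplicate to eight half-log concentrations topping at 100 uM (0.5% DMSO). APOA5 mRNA by Fluidigm TaqMan qRT-PCR, normalized to ACTB, GAPDH and POLR2A; bidirectional fit versus DMSO.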

[2] = read-out: Apoptosis regulator Bcl-2 (Homo sapiens) (UniProt P10415); assay: LTEA_HepaRG_BCL2: Life Technologies and Expression Analysis (LTEA) Assay for Bcl-2 gene using HepaRG (AID 2283475)
How it was run: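 qRT-PCR read-out (Fluidigm TaqMan) of BCL2 transcript, normalised to three housekeeping genes, after 48 h chemical exposure of HepaRG cells; 8-point half-log series, top 100 uM, 0.5% DMSO vehicle. Gain or loss of signal fitted relative to DMSO baseline.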

[3] = read-out: Bcl-2 (BID) gene, BID (gene 637); assay: LTEA_HepaRG_BID: Life Technologies and Expression Analysis (LTEA) Assay for Bcl-2 (BID) gene using HepaRG (AID 2283476)
How it was run: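 HepaRG, 48 h exposure, 8-pt half-log series, top 100 uM, 0.5% DMSO vehicle, duplicates. Readout: BID mRNA by TaqMan qRT-PCR; housekeeping-normalized; bidirectional curve fit vs DMSO baseline.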

[4] = read-out: Caspase-3 (Homo sapiens) (UniProt P42574); assay: LTEA_HepaRG_CASP3: Life Technologies and Expression Analysis (LTEA) Assay for cysteine-aspartic acid protease (CASP3) using HepaRG (AID 2283477)
How it was run: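 Differentiated HepaRG cells, plated 48 h, were treated in duplicate in serum-free induction medium for 48 h with eight half-log concentrations up to 100 uM in 0.5% DMSO. CASP3 mRNA measured by qRT-PCR, normalized to ACTB, GAPDH, POLR2A.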

[5] = read-out: cysteine-aspartic acid protease (CASP8), CASP8 (gene 841); assay: LTEA_HepaRG_CASP8: Life Technologies and Expression Analysis (LTEA) Assay for cysteine-aspartic acid protease (CASP8) using HepaRG (AID 2283480)
How it was run: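 CASP8 transcript measured by TaqMan qRT-PCR with ACTB/GAPDH/POLR2A normalization, after 48 h chemical exposure of HepaRG cells in serum-free induction medium. Eight concentrations, top 100 uM, half-log steps, 0.5% DMSO vehicle; fits in both directions versus DMSO.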

[6] = read-out: Cytochrome P450 (CYP24A1), CYP24A1 (gene 1591); assay: LTEA_HepaRG_CYP24A1: Life Technologies and Expression Analysis (LTEA) Assay for Cytochrome P450 (CYP24A1) using HepaRG (AID 2283478)
How it was run: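 HepaRG cells plated 48 h, then exposed in duplicate in serum-free induction medium for 48 h to 8-point half-log series from 100 uM in 0.5% DMSO. CYP24A1 mRNA by Fluidigm qRT-PCR, normalized to ACTB, GAPDH, POLR2A; bidirectional fit versus DMSO.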

[7] = read-out: Cytochrome P450 (CYP1A2), CYP1A2 (gene 1544); assay: LTEA_HepaRG_CYP1A2: Life Technologies and Expression Analysis (LTEA) Assay for Cytochrome P450 (CYP1A2) using HepaRG (AID 2283479)
How it was run: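 Differentiated human HepaRG cells in serum-free induction medium exposed 48 hours in duplicate to 8 half-log concentrations from 100 uM, 0.5% DMSO. CYP1A2 mRNA quantified by qRT-PCR, normalized to ACTB, GAPDH and POLR2A; bidirectional fitting versus DMSO.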

[8] = read-out: Cytochrome P450 (CYP2B6), CYP2B6 (gene 1555); assay: LTEA_HepaRG_CYP2B6: Life Technologies and Expression Analysis (LTEA) Assay for Cytochrome P450 (CYP2B6) using HepaRG (AID 2283481)
How it was run: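 Differentiated human HepaRG cells in serum-free induction medium, dosed in duplicate for 48 h over 8 half-log concentrations topping at 100 uM (0.5% DMSO). CYP2B6 mRNA measured by TaqMan qRT-PCR, normalized to ACTB, GAPDH, POLR2A; bidirectional fit versus DMSO.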

[9] = read-out: Cytochrome P450 2C19 (Homo sapiens) (UniProt P33261); assay: LTEA_HepaRG_CYP2C19: Life Technologies and Expression Analysis (LTEA) Assay for CYP2C19 using HepaRG (AID 2283482)
How it was run: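 Differentiated HepaRG cells in serum-free induction medium exposed 48 h in duplicate, 8 concentrations from 100 uM by half-log steps in 0.5% DMSO. CYP2C19 mRNA measured by TaqMan qRT-PCR, normalized to ACTB, GAPDH, POLR2A. Bidirectional fit versus DMSO.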

[10] = read-out: CYP2C8 (gene 1558); assay: LTEA_HepaRG_CYP2C8: Life Technologies and Expression Analysis (LTEA) Assay for CYP2C8 using HepaRG (AID 2283483)
How it was run: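 CYP2C8 expression measured by TaqMan qRT-PCR and normalized to three housekeeping genes. HepaRG cultures were treated for 48 h with an eight-point half-log series topping at 100 uM, vehicle 0.5% DMSO, duplicates; fitted both directions against DMSO.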

Chain of Apoptosis regulator Bcl-2 (Homo sapiens) (P10415 whole entry, looked up): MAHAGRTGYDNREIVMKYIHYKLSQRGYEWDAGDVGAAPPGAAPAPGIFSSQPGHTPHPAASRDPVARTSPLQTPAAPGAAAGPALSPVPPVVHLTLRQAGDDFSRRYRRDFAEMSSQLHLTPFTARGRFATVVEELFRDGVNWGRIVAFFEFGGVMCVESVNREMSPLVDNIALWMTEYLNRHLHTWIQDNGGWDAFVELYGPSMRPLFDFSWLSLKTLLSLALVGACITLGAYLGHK
Chain of Caspase-3 (Homo sapiens) (P42574 whole entry, looked up): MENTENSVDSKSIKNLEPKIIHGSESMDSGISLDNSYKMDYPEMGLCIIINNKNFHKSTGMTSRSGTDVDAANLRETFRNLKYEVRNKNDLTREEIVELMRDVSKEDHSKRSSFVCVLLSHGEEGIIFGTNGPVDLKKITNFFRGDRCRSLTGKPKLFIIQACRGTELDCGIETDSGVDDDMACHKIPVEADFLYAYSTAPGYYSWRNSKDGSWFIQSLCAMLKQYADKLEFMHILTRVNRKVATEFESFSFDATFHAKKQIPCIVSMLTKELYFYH
Chain of Cytochrome P450 2C19 (Homo sapiens) (P33261 whole entry, looked up): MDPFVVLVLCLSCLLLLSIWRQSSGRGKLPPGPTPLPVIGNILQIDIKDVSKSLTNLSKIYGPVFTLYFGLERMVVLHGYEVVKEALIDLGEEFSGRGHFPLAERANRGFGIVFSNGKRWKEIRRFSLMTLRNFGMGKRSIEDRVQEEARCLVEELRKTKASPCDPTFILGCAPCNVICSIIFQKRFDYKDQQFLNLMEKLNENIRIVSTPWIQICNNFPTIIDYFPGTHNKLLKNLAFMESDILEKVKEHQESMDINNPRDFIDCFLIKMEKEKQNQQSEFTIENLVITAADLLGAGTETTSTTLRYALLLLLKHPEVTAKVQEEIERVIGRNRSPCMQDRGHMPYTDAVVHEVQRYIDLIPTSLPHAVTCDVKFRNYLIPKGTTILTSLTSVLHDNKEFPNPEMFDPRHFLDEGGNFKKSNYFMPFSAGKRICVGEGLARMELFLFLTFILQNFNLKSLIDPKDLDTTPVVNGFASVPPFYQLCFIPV

`Oc1c(Cl)cc(Cl)cc1Cl` was tested, and the outcome [1] was “inactive”, the outcome [2] was “inactive” and the outcome [3] was “inactive”. The outcome [4] was “inactive” and the AC50 [5] was 50 µM (active).

For `CC(C)(C)c1ccccc1O`, the outcome [1] was “inactive”, the outcome [2] was “inactive” and the outcome [3] was “inactive”. For the same compound, the outcome [4] was “inactive”, the outcome [6] was “inactive” and the outcome [7] was “inactive”. The outcome [5] was “inactive”, the AC50 [8] was 1.63 µM (active) and the AC50 [9] was 1.47 µM (active). For the same compound, the AC50 [10] was 6.35 µM (active).

In the case of `CN(C)C(=S)S`, the outcome [1] is reported as “inactive”, the outcome [2] is reported as “inactive” and the outcome [3] is reported as “inactive”. For the same compound, the outcome [4] was “inactive”, the outcome [6] was “inactive” and the AC50 [7] was 72.3 µM (active). For the same compound, the outcome [5] was “inactive”, the AC50 [8] was 29.7 µM (active) and the outcome [9] was “inactive”. The outcome [10] was “inactive”.

For `CCCCCCCCCCCCc1cccc(S(=O)(=O)O)c1`, the outcome [1] was “inactive”, the outcome [2] was “inactive” and the outcome [3] was “inactive”. The outcome [4] was “inactive”, the outcome [6] was “inactive” and the AC50 [7] was 45 µM (active). For the same compound, the outcome [5] was “inactive”, the outcome [8] was “inactive” and the AC50 [9] was 22.7 µM (active). The AC50 [10] was 45 µM (active).

In the case of `N#Cc1cccnc1`, the outcome [1] is reported as “inactive”, the outcome [2] is reported as “inactive” and the outcome [3] is reported as “inactive”. For the same compound, the outcome [4] was “inactive”, the outcome [6] was “inactive” and the outcome [7] was “inactive”. For the same compound, the outcome [5] was “inactive”, the outcome [8] was “inactive” and the outcome [9] was “inactive”. For the same compound, the outcome [10] was “inactive”.

With `O=C(O)C1(c2ccc3c(c2)OC[C@H](Cc2ccc(-c4ccccc4)cc2)[C@H]3O)CCCC1` the outcome [1] was “inactive”, the outcome [2] was “inactive” and the outcome [3] was “inactive”. For the same compound, the AC50 [4] was 79 µM (active), the outcome [6] was “inactive” and the AC50 [7] was 25 µM (active). The outcome [5] was “inactive”, the outcome [8] was “inactive” and the outcome [9] was “inactive”. The outcome [10] was “inactive”.

In the case of `Oc1cc(Cl)c(Cl)cc1Cl`, the outcome [1] is reported as “inactive”, the outcome [2] is reported as “inactive” and the outcome [3] is reported as “inactive”. For the same compound, the outcome [4] was “inactive”, the outcome [6] was “inactive” and the outcome [7] was “inactive”. For the same compound, the outcome [5] was “inactive”, the outcome [8] was “inactive” and the outcome [9] was “inactive”. The outcome [10] was “inactive”.

— PubChem BioAssay (EPA / NIEHS)
